Bioassay records from PubChem.
CCHF vOTU inh = CCHFV vOTU protease inhibitors, primary screen, biochemical, Pep-AMC substrate, fluorescence; inhibition, % at 11.5 µM; 370,000 compounds, 0.55% hits; Crimean-Congo hemorrhagic fever virus L polyprotein viral ovarian tumor (vOTU) protease …; AID 651958, 2012; in the data active = inhibition above about 30%; note: 0% = vehicle wells with enzyme and 100% = no enzyme wells
VHR inh abs = VHR1 phosphatase inhibitors, primary screen, biochemical, absorbance, uHTS | inhibition, % at 13.3 µM | 290,000 compounds, 0.52% hits | recombinant VHR phosphatase, pNPP absorbance | Dual specificity protein phosphatase 3 (Homo sapiens), P51452 | AID 1654, 2009; in the data active = inhibition above about 50%
PriA SSB inh = inhibitors of Klebsiella pneumoniae PriA binding to SSB C-terminal tail, primary screen, biochemical, AlphaScreen | 430,000 compounds, 0.6% hits | AlphaScreen SSBct-PriA binding, biotinylated peptide | inhibition, % at 33 µM | PriA–SSB C-terminal tail interaction (Klebsiella pneumoniae); in the data active = inhibition mostly above about 37%, no sharp cut-off; inactive = mostly below about 20%;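 note: plate controls were negative control peptide for no effect and reference peptide for full effect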
Vc quorum ag = inducers of Vibrio cholerae quorum light production without autoinducers, primary screen, BH1578 luxS cqsA deficient, single point; V. cholerae BH1578 lux reporter, luminescence, 6 h; activation, % at 18.7 µM; 350,000 compounds, 0.16% hits; AID 588436, 2011; in the data active = activation mostly above about 9.7%, no sharp cut-off
PrPC surface inh = inhibitors of human cell surface prion protein PrPC, primary screen, cell-based, TR-FRET; TR-FRET read-out; Major prion protein (Homo sapiens), P04156; 370,000 compounds, 0.43% hits; AID 720596, 2013; inhibition, % at 13.8 µM; in the data active = inhibition above about 24%; note: 0% = median of the test wells and 100% = reference compound wells
TcdB GH inh = TcdB glycohydrolase inhibitors, primary screen, biochemical, single point, plate reader | Toxin B (Clostridioides difficile), P18177 | TcdB glycohydrolase enzymatic assay | inhibition, % at 9.99 µM | 350,000 compounds, 0.24% hits; in the data active = inhibition above about 10%
Target sequence (P18177 whole entry, looked up): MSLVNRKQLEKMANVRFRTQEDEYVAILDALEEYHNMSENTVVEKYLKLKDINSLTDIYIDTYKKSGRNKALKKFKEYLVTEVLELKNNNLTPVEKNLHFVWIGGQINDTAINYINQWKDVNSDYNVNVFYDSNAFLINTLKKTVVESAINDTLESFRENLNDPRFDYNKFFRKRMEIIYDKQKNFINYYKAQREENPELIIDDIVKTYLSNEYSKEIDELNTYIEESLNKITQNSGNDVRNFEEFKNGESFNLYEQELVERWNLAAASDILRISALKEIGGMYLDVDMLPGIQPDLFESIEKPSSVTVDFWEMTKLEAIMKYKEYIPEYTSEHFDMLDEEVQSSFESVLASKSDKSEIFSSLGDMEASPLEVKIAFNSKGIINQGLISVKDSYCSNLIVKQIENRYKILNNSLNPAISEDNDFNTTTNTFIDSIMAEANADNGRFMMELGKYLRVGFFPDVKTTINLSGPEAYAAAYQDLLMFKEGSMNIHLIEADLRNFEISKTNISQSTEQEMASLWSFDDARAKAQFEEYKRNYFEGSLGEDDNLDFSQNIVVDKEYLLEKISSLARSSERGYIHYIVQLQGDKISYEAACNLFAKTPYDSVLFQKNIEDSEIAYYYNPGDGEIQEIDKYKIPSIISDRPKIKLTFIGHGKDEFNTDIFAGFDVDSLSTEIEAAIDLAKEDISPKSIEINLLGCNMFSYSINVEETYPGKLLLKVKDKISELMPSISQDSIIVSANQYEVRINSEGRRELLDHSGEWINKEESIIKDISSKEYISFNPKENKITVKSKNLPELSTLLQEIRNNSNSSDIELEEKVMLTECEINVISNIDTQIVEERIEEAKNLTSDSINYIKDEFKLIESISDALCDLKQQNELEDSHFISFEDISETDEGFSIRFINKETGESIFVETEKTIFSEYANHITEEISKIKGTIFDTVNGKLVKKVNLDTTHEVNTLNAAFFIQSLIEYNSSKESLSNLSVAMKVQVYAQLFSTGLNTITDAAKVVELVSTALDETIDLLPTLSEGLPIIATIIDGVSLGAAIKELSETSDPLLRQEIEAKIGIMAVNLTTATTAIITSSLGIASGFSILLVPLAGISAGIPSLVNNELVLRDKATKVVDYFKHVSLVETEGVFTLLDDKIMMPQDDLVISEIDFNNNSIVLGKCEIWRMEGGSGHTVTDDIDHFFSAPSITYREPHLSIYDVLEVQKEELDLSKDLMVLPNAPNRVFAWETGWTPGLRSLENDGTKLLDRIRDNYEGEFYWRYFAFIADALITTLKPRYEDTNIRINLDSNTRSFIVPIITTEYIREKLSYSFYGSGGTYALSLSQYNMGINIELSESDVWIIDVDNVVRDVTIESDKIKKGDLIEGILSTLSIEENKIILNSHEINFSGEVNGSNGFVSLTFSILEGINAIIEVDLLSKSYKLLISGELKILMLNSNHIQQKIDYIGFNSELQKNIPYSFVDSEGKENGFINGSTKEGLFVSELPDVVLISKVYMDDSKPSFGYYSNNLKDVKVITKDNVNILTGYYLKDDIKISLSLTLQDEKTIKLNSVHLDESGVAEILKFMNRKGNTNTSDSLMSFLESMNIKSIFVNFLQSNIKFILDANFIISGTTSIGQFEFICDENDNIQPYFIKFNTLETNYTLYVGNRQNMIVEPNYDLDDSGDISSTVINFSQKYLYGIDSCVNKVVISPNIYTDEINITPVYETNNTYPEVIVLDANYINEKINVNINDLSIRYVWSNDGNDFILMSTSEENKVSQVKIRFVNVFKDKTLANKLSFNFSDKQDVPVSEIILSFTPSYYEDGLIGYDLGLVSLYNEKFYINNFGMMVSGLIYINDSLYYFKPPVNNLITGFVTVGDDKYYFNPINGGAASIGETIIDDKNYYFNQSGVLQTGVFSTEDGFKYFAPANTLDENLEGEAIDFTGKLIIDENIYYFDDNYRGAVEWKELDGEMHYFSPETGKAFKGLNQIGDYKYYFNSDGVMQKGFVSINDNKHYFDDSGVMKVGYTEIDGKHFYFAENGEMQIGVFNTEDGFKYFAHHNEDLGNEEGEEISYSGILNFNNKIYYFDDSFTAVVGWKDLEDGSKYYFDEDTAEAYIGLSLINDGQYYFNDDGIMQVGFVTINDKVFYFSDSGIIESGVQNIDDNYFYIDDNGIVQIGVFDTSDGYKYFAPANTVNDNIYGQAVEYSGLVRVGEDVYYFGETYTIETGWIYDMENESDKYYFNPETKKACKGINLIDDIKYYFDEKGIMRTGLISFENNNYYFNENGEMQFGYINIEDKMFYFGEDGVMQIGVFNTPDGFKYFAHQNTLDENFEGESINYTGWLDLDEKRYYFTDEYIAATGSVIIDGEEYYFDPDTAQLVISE
* hit, by the source's call. In the library only some 1.5% were active in any assay of this set; here they are far more common.

How did Cc1cc(C)n(-c2cc(NC(=O)c3ccccc3Br)ncn2)n1 do in these assays?
PriA SSB inh: -3

What do the screens show for `Cc1c(CCCC(=O)O)sc(N)c1C(=O)c1cccc(C(F)(F)F)c1`?
CCHF vOTU inh: 1; PriA SSB inh: -3; Vc quorum ag: inactive; PrPC surface inh: -1; TcdB GH inh: 11*

Results for Cn1ccnc1CN1CCN(C(=O)c2cc(COc3ccc(F)c(F)c3)on2)CC1 ?
CCHF vOTU inh: -10; VHR inh abs: 10; PriA SSB inh: -1; Vc quorum ag: 1; PrPC surface inh: 0; TcdB GH inh: 1

What do the screens show for `CCCN1CCCc2cc(CCNC(=O)c3ccccc3OCC)ccc21`?
PriA SSB inh: 74*

How did CC(C)(C)c1ccc(S(=O)(=O)NCc2ccc(C(=O)N3CCCC3)cc2)cc1 do in these assays?
CCHF vOTU inh: 2; VHR inh abs: 14; PriA SSB inh: -6; Vc quorum ag: 0; PrPC surface inh: 1; TcdB GH inh: 1

Results for Cc1cnc(C(=O)Nc2c(-c3ccccc3)[nH][nH]c2=O)cn1 ?
CCHF vOTU inh: 21; PrPC surface inh: 2; TcdB GH inh: -7

How did COc1cc(NC(=O)CCc2nnc3ccc(N4CCC(C)CC4)nn23)cc(OC)c1 do in these assays?
CCHF vOTU inh: 7; VHR inh abs: -17; PriA SSB inh: -7; Vc quorum ag: -1; PrPC surface inh: -8; TcdB GH inh: 10*

How did CC(C)S(=O)(=O)c1cccc(C(=O)Nc2onc3c2CCC3)c1 do in these assays?
PriA SSB inh: 8

How did CCCN1CCCc2cc(CCNC(=O)COc3ccc(F)cc3)ccc21 do in these assays?
PriA SSB inh: 78*

What do the screens show for `O=C(Nc1ccc(Cl)cc1)c1cc(Br)ccc1OCC(=O)N1CCOCC1`?
CCHF vOTU inh: 13; VHR inh abs: -17; PriA SSB inh: 44*; Vc quorum ag: 0; PrPC surface inh: 2; TcdB GH inh: 2

How did CCOC(=O)c1ccc(NC(=O)CSc2nnc(Cn3c(=O)sc4ccccc43)n2-c2ccccc2)cc1 do in these assays?
PriA SSB inh: 1

How did Cc1cc(N2CCNC[C@@H]2C)ccc1N1CC[C@@H](O)C1 do in these assays?
CCHF vOTU inh: 17; PrPC surface inh: -3; TcdB GH inh: -13

What do the screens show for `CCOc1ccc(-c2ccc(=O)n(CCCC(=O)Nc3ccc(C(C)=O)cc3)n2)cc1`?
PriA SSB inh: -5

How did Cc1c(C(=O)c2ccc(Cl)c(Cl)c2)cnc2cc3c(cc12)OCO3 do in these assays?
CCHF vOTU inh: -14; VHR inh abs: 54*; PriA SSB inh: -9; Vc quorum ag: 1; PrPC surface inh: 4

What do the screens show for `O=c1oc2ccccc2n1Cc1ccccc1`?
CCHF vOTU inh: 24; VHR inh abs: -13; PriA SSB inh: -12; Vc quorum ag: inactive; PrPC surface inh: 1; TcdB GH inh: 0

What do the screens show for `CCCN1CCCc2cc(CCNC(=O)COc3ccc(Cl)cc3)ccc21`?
PriA SSB inh: 73*

How did Cc1ccc2oc(C(=O)N(Cc3ccc(N(C)C)cc3)C3CCS(=O)(=O)C3)c(C)c2c1 (stereo not drawn) do in these assays?
CCHF vOTU inh: 17; VHR inh abs: 14; PriA SSB inh: 43*; Vc quorum ag: 0; PrPC surface inh: -6; TcdB GH inh: 2

What do the screens show for `Cc1ccc(C)c(NC(=O)Nc2cc(NC(=O)Nc3cc(C)ccc3C)c(C)nc2C)c1`?
PriA SSB inh: -7

What do the screens show for `O=C(c1ccccc1F)N1CC(Oc2nc3c(Cl)cccc3s2)C1`?
PriA SSB inh: -12

Results for Cc1cc(C)c2sc(N(CCCN(C)C)C(=O)c3ccc(S(=O)(=O)N(C)Cc4ccccc4)cc3)nc2c1 ?
CCHF vOTU inh: 0; PriA SSB inh: 49*; Vc quorum ag: inactive; PrPC surface inh: -11; TcdB GH inh: 1

How did CCOC(=O)Nc1ccc2c(c1)Nc1ccccc1S2 do in these assays?
CCHF vOTU inh: 15; VHR inh abs: 34; PriA SSB inh: 53*; Vc quorum ag: inactive; PrPC surface inh: 4

How did COc1cccc(C(=O)C2CCCN(Cc3ccc(F)cc3)C2)c1 (stereo not drawn) do in these assays?
CCHF vOTU inh: -7; VHR inh abs: 16; PriA SSB inh: 9; Vc quorum ag: 0; PrPC surface inh: -9; TcdB GH inh: 13*

What do the screens show for `COc1ccc(CC(=O)NCCNc2ccc(-n3cccc3)nn2)cc1`?
PriA SSB inh: 1

Results for O=C(Nc1c(-c2ccccc2)[nH][nH]c1=O)c1ccccc1 ?
CCHF vOTU inh: 24; PrPC surface inh: -2; TcdB GH inh: -17

How did CCCN1CCCc2cc(CCNS(=O)(=O)c3ccc(F)cc3C)ccc21 do in these assays?
PriA SSB inh: 51*

What do the screens show for `O=C(N/N=C/c1ccc(O)cc1)NC12CC3CC(CC(C3)C1)C2`?
CCHF vOTU inh: 2; VHR inh abs: -7; Vc quorum ag: inactive; PrPC surface inh: -8; TcdB GH inh: 19*

How did COc1ccc(NC(=S)c2ccc3ccccc3n2)cc1 do in these assays?
VHR inh abs: 24; PriA SSB inh: 44*; Vc quorum ag: -2

What do the screens show for `Cn1nc(-c2ccc(Cl)cc2)nc2c(=O)n(C)c(=O)nc1-2`?
VHR inh abs: 34; Vc quorum ag: inactive

What do the screens show for `O=C(CSc1cccc2cccnc12)Nc1cc(C(=O)O)cc(C(=O)O)c1`?
CCHF vOTU inh: -23; VHR inh abs: 35; PriA SSB inh: 75*; Vc quorum ag: 0; PrPC surface inh: -2; TcdB GH inh: 1

How did O=[N+]([O-])c1ccc(NN=Cc2cccc(O)c2O)c(S(=O)(=O)N2CCOCC2)c1 do in these assays?
PriA SSB inh: -7

How did CCC1CCCCN1CCCNC(=O)c1ccc2c(c1)NC(=O)CS2 (stereo not drawn) do in these assays?
CCHF vOTU inh: 5; VHR inh abs: 56*; PriA SSB inh: 1; Vc quorum ag: -1; PrPC surface inh: -4; TcdB GH inh: -1

How did O=C(NC(=S)NNC(=O)c1ccccc1F)c1cccnc1 do in these assays?
CCHF vOTU inh: 6; VHR inh abs: 10; PriA SSB inh: 0; Vc quorum ag: inactive; PrPC surface inh: -8; TcdB GH inh: 15*

How did Cc1ccccc1S(=O)(=O)Cc1ccc(C(=O)NCCCN2CCCC(C)C2)o1 (stereo not drawn) do in these assays?
CCHF vOTU inh: 5; VHR inh abs: 46; PriA SSB inh: -14; Vc quorum ag: inactive; PrPC surface inh: -12; TcdB GH inh: -1

How did Cn1c(=O)c2c(SCC(=O)Nc3ccccc3C(F)(F)F)ccnc2n(C)c1=O do in these assays?
PriA SSB inh: -27

Results for Cc1ccc(S(=O)(=O)NCCCC(=O)O)cc1 ?
CCHF vOTU inh: -10; VHR inh abs: 33; PriA SSB inh: -6; Vc quorum ag: 0; PrPC surface inh: 0; TcdB GH inh: 0

What do the screens show for `c1ccc(Cc2nnc3n2N=C(c2ccccc2)CS3)cc1`?
CCHF vOTU inh: 6; VHR inh abs: -15; PriA SSB inh: -4; Vc quorum ag: 0; PrPC surface inh: 7; TcdB GH inh: 16*

How did COc1cc(CNc2ccc3[nH]c(=O)[nH]c3c2)ccc1OCc1c(F)cccc1Cl do in these assays?
CCHF vOTU inh: -2; VHR inh abs: 53*; PriA SSB inh: 16; Vc quorum ag: inactive; PrPC surface inh: 4; TcdB GH inh: 0

How did CCc1[nH]nc(S(=O)(=O)Nc2cccc(OC(F)(F)F)c2)c1C(=O)OC do in these assays?
PriA SSB inh: 0

How did O=C1CC(c2ccccc2F)C(=O)N1 (stereo not drawn) do in these assays?
PriA SSB inh: 42*
